In the OligoGym collection:

What follows are sequences tested against SFTA2 (assay: pooled miR-30 sensor sort-seq; sequence = guide strand). Settings: shRNA.
Note: reference of the scale not given here.

Sequence | sensor-assay potency score (higher = more potent)
TGGAGGGTGACGCTGGTCCCTG | -1.43
TTCAGTTGCAAAGTCATACCCG | 0.378
ATGGTGTTGAGATCTTGCATGG | -1.27
TTTGTCAGAAAAGACTCCTTCA | 0.111
TCAAGCAATTCCAGGAAGCTGG | -0.742

Each sequence was assayed against SGK1 in the same assay as above. Settings: shRNA.

Sequence | sensor-assay potency score (higher = more potent)
TACAATTTGTCAGCAGTCTGGA | 0.173
TTCTTCAACAGAACATTCCGCT | 0.565
TAAGTCTCTATAAACGATGTTC | -0.772
TTTAGCATGAGGATTGGACGAC | -0.303
TACATTTCAGCTGTGTTTCGGC | 0.293
TTTGCTGAGAAGGACTTGGTGG | 0.0605
TTTGACTGCATAGAACACTTCT | 0.33
TTATTAATGAGATCATCCCAGT | -0.742
TTGTCGTACATTTCAGCTGTGT | -0.298
TTGCTAGAAGAACCTTTCCAAA | -1.79
TTCTGTAAAACTTTGACTGCAT | 0.858
TTTTAAGTCTCTATAAACGATG | -1.25

These sequences were tested against SGTA in the same assay as above. Settings: shRNA.

Sequence | sensor-assay potency score (higher = more potent)
TTGGACTTGTATGTCTCGTTGT | 0.614
TTCTGCTGCTGCATCTGCTGGG | 0.386
TATCTTGAGGTTGGACTTGTAT | -0.792
TCATCTGCTCGTTTCCTTCGGT | 0.113
TATCAACTCTGGGTTCTGCTGC | 0.409
AAGGTCACTGTCTTCTACCGTC | 0.33
TTGTATGTCTCGTTGTCGGGGT | 0.213
TGAGCTGCTCTATCAACTCTGG | -0.693
TTCCACTTTCATCTGCTCGTTT | 0.488
TTTTCCACTTTCATCTGCTCGT | -0.241
TTGAGCTCGATGGCTTTTCCGT | -0.866
TAGGCCTTGCTGTAGGCCGGGT | -1.17

These sequences were tested against SH3YL1 in the same assay as above. Settings: shRNA.

Sequence | sensor-assay potency score (higher = more potent)
TTGGAGGTAATTCTTTAGCAGA | -1.34
TTATATTCATTTCTGTTGCTTT | -0.121
ATAACTGTGATTCTGTCTCCAG | -0.286
TAACTGTGATTCTGTCTCCAGC | -0.946
TTGTCCTTCATTTTCATACTTT | -0.366
TTAACTAGTAAATCCTGTCAGT | -0.0626
TTTTCTTGCATTGATTCGTTGT | 0.574
TTTCATAAAGATCTTCGGCTTG | -0.146
TTGCTTAACTAGTAAATCCTGT | 0.218
TTGAGAGCCAGAGTTCAGCTGG | 0.176
TTTAGCAGAAGACTTCCTCTGC | 0.193
